Data as given in PubChem BioAssay.
Active and inactive are the calls of the source. Unless noted, how the calls were made is not given here.

What was measured:
[1] = resazurin metabolic signal in HepG2 cells – cell-based, resazurin fluorescence, 24 h, PK04 Diversity Set, profiling panel (AID 1172); conditions: HepG2 viability, higher = more signal
[2] = budding yeast growth changes without added modifier – OD600, strain BY4716, 24 h, basal condition, primary screen (AID 1173); conditions: S. cerevisiae BY4716 growth, OD600, 24 h; higher = more signal, called active from +8 up or from −8 down
[3] = viability profiling in MM1S myeloma cells – cell-based, resazurin fluorescence, basal, 24 h, PK04 Diversity Set, profiling panel (AID 1174); conditions: higher = more signal, called active from +8 up or from −8 down;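 further: MM1S multiple myeloma cell line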
[4] = biological target: Dihydroorotate dehydrogenase (quinone), mitochondrial (Plasmodium falciparum (isolate 3D7)) (UniProt Q08210); experiment: inhibition of P. falciparum DHODH – biochemical, C-terminal His tag, absorbance 600 nm, primary screen (AID 1175); conditions: PfDHODH enzyme, DCIP absorbance 600 nm; higher = more signal, called active from +8 up or from −8 down;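 further: recombinant parasite enzyme with a five histidine tag at its C terminus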
[5] = inhibition of PAO1 biofilm formation – strain PAO1, LB-PBS medium, absorbance 600 nm, primary screen (AID 1176); conditions: P. aeruginosa PAO1 growth/biofilm, A600, 12 h; higher = more signal
[6] = growth modulation of vineyard yeast isolate – strain RM11-1a, OD600, basal, 24 h, primary screen (AID 1177);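 further: cultures grown under basal conditions with no added stressor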; conditions: S. cerevisiae RM11-1a growth, OD600, 24 h; higher = more signal, called active from +8 up or from −8 down
[7] = growth of efflux-deficient E. coli DRC39 – strain DRC39, OD650, 24 h, E. coli filamentation inducers, primary screen (AID 1178);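 further: growth measured as culture turbidity by optical density at 650 nm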; conditions: E. coli DRC39 acrAB, higher = more signal, called active from +8 up or from −8 down
[8] = growth of efflux-deficient E. coli DRC39 – strain DRC39, OD650, 48 h, E. coli filamentation inducers, primary screen (AID 1179);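 further: screen aims at cell division blockers that make cells filament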; conditions: E. coli DRC39 delta-acrAB growth, higher = more signal, called active from +8 up or from −8 down
[9] = viability profiling in RPMI8226 myeloma cells – cell-based, resazurin fluorescence, basal, 24 h, PK04 Diversity Set, profiling panel (AID 1180); conditions: higher = more signal;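 further: RPMI8826 multiple myeloma cell line at 5000 cells per well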
[10] = biological target: E3 ubiquitin-protein ligase XIAP (Homo sapiens) (UniProt P98170); experiment: small molecules binding XIAP protein – biophysical, small-molecule microarray, fluorescence 635 nm, primary screen (AID 1181); conditions: higher = more signal;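 further: score merges 667 nm emission and signal to noise over triplicate slides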
[11] = system: XIP peptide (Xip251-270) binding; experiment: XIP fragment 251-270 binding compounds – biochemical, small-molecule microarray, fluorescence 635/667 nm, 0.1 µg/mL protein, primary screen (AID 1182); conditions: fluorescent protein binding, 635 nm, higher = more signal, called active from +8 up or from −8 down
XIP peptide (Xip251-270) = experiment: compounds binding XIP fragment 251-270 – biochemical, small-molecule microarray, fluorescence 635/667 nm, 0.5 µg/mL protein, primary screen (AID 1183); conditions: fluorescence 635 nm, higher = more signal
[12] = blood-stage malaria parasite viability loss – strain 3D7, DAPI fluorescence, 100 nL, primary screen (AID 1184);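 further: parasites grown inside human red blood cells in medium with human serum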; conditions: P. falciparum 3D7 growth, 3 d, higher = more signal
[13] = biological target: Homeobox protein Hox-A13 (Mus musculus) (UniProt Q62424); experiment: disruptors of Hoxa13 oligonucleotide interaction – biochemical, fluorescence polarization, labeled oligonucleotide, primary screen (AID 1185); conditions: Hoxa13:DNA binding, 15 min, higher = more signal, called active from +8 up or from −8 down
[14] = blockers of DNA damage checkpoint Chk1 activation – imaging, HeLa, hydroxyurea, phospho-Chk1 antibody, percent positive cells, primary screen (AID 1186); conditions: hydroxyurea-induced phospho-Chk1 immunofluorescence imaging, higher = more signal
[15] = blockers of DNA damage checkpoint Chk1 activation – imaging, HeLa, hydroxyurea, phospho-Chk1 nuclear intensity, primary screen (AID 1187); conditions: hydroxyurea-induced phospho-Chk1 immunofluorescence imaging, higher = more signal

Chain of E3 ubiquitin-protein ligase XIAP (Homo sapiens) (P98170 whole entry, looked up, the tested form may be a part): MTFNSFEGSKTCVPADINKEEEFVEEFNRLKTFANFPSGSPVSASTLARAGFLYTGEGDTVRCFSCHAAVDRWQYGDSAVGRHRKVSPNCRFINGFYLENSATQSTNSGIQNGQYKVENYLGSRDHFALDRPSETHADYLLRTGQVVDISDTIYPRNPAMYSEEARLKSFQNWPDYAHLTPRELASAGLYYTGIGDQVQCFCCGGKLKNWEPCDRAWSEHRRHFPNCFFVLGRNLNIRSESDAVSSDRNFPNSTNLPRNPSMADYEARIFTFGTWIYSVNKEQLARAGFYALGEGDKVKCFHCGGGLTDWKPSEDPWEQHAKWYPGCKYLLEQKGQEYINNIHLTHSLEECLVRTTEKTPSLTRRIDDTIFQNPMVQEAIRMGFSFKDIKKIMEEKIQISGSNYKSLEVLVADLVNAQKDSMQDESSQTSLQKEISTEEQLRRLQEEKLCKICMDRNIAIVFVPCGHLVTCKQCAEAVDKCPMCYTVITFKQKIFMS
Chain of Homeobox protein Hox-A13 (Mus musculus) (Q62424 whole entry, looked up): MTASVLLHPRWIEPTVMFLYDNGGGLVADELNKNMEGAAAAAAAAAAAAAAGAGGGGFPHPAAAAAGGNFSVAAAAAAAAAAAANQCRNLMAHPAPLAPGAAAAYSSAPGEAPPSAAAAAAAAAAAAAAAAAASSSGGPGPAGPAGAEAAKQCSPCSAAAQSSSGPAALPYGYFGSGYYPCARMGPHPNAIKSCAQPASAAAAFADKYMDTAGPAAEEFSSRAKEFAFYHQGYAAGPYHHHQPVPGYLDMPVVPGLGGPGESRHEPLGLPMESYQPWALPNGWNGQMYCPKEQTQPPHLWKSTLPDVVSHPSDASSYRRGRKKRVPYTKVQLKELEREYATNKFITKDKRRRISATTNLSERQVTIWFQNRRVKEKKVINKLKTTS
Chain of Dihydroorotate dehydrogenase (quinone), mitochondrial (Plasmodium falciparum (isolate 3D7)) (Q08210 whole entry, looked up): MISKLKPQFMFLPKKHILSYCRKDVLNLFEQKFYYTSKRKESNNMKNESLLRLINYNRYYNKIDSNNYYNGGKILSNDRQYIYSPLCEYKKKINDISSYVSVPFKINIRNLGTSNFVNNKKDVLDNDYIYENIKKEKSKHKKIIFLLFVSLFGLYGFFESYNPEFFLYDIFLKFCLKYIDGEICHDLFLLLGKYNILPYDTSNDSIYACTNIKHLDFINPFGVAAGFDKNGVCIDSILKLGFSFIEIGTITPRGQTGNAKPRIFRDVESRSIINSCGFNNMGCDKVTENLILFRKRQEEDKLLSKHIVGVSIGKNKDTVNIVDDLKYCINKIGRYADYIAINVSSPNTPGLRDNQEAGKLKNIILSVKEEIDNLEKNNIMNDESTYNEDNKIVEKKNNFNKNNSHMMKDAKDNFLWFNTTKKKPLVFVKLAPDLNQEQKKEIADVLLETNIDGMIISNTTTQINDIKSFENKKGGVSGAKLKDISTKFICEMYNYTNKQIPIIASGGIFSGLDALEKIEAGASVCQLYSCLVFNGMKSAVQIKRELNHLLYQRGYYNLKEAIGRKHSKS

| SMILES | z-score [1] | z-score [2] | z-score [3] | composite z-score [4] | z-score [5] | z-score [6] | z-score [7] | z-score [8] | z-score [9] | composite z-score [10] | composite z-score [11] | composite z-score (XIP peptide (Xip251-270)) | z-score [12] | z-score [13] | z-score [14] | z-score [15] |
| --- | --- | --- | --- | --- | --- | --- | --- | --- | --- | --- | --- | --- | --- | --- | --- | --- |
| CC=CC(O)C1C=CC2C(=O)N(C)C(=O)C2N1Nc1ccc([N+](=O)[O-])cc1[N+](=O)[O-] (centres undefined) | -1.12 | 0.554 (inactive) | -0.831 (inactive) | 0.295 (inactive) | 0.599 (inactive) | 0.658 (inactive) | -0.476 (inactive) | -0.618 (inactive) | -0.606 | -0.247 | 0.32 (inactive) | 0.266 | 0.619 | -0.734 (inactive) | -0.0994 (inactive) | -0.104 (inactive) |
| CCCCN1CC=CC23O[C@@H]4C=CCOC(=O)[C@@H]4[C@H]2C(=O)N(C(C)CO)[C@@H]3C1=O (some centres undefined) | -0.0023 | 0.15 (inactive) | -0.536 (inactive) | -1.49 (inactive) | -0.456 (inactive) | -0.938 (inactive) | -0.338 (inactive) | -0.478 (inactive) | -0.784 | -0.0525 | -0.161 (inactive) | -1.06 | 1 | -5.05 (inactive) | -0.525 (inactive) | -0.392 (inactive) |
| CCOc1cc(C(O)C2C=CC3C(=O)N(C)C(=O)C3N2N2CCCCC2)ccc1O (centres undefined) | -1.1 | 1.62 (inactive) | -0.791 (inactive) | 0.66 (inactive) | 0.614 (inactive) | 2.07 (inactive) | -0.637 (inactive) | -0.8 (inactive) | -0.698 | 0.179 | 0.169 (inactive) | 0.333 | -0.144 | -5.25 (inactive) | -0.595 (inactive) | -0.839 (inactive) |
| [N-]=[N+]=Nc1ccccc1[C@@H]1OC(c2ccc(OCCCO)cc2)=N[C@]1(CCS(=O)(=O)c1ccccc1)C(=O)NCCN1CCOCC1 | -0.376 | -1.32 (inactive) | -0.195 (inactive) | 0.313 (inactive) | 0.236 (inactive) | -0.309 (inactive) | 0.833 (inactive) | -0.278 (inactive) | -0.659 | -0.34 | 0.691 (inactive) | 0.433 | -2.67 | -3.85 (inactive) | 0.147 (inactive) | 0.222 (inactive) |
| COc1cc2c(cc1O)C(C)N(Cc1cc3c(cc1Br)OCO3)CC2 (centres undefined) | -0.587 | -0.272 (inactive) | 0.297 (inactive) | -9.46 (active) | -0.351 (inactive) | 0.526 (inactive) | 0.553 (inactive) | 0.0553 (inactive) | 0.538 | -0.157 | 1.5 (inactive) | 0.291 | -2.03 | -1.58 (inactive) | -0.765 (inactive) | -1.06 (inactive) |
| C#CCNC(=O)[C@H](Cc1ccccc1)NC(=O)[C@@H](N=[N+]=[N-])C(C)C | 0.664 | -1.19 (inactive) | 0.633 (inactive) | -0.635 (inactive) | -0.24 (inactive) | -0.597 (inactive) | 0.713 (inactive) | 0.626 (inactive) | 0.816 | 0.117 | 0.056 (inactive) | 0.262 | -0.765 | -0.747 (inactive) | 0.744 (inactive) | 0.815 (inactive) |
| COc1ccc([Si](C)(C)[C@@H]2[C@@H](CCO)O[C@]3(C(=O)N(Cc4cccc(N5C(=O)c6ccccc6Oc6ccccc65)c4)c4ccccc43)[C@H]2C)cc1 | -1.11 | 1.02 (inactive) | -4.32 (inactive) | 0.786 (inactive) | 1.64 (inactive) | 5.08 (inactive) | 1.89 (inactive) | 1.48 (inactive) | -2.95 | -0.177 | 0.872 (inactive) | 0.41 | -2.47 | -1.49 (inactive) | -0.665 (inactive) | -0.278 (inactive) |
| COC(=O)C(CC#Cc1ccc2c(c1)[C@]1(C(=O)N2)[C@H](C(=O)O)[C@H]2C(=O)O[C@H](c3ccccc3)[C@H](c3ccccc3)N2[C@@H]1c1ccccc1OCCO)C(=O)OC | 0.289 | -0.307 (inactive) | 0.0819 (inactive) | -18.9 (active) | 2.07 (inactive) | 2.55 (inactive) | 0.698 (inactive) | 0.202 (inactive) | -4.42 | -0.0673 | 0.341 (inactive) | 0.853 | -2.06 | -6.38 (inactive) | -0.244 (inactive) | -0.674 (inactive) |
| C=C[C@@H](C)[C@H](OC(=O)Nc1ccc(SC)cc1)c1ccc(OCCO)cc1 | 0.571 | -3.42 (inactive) | -0.0261 (inactive) | -1.16 (inactive) | 0.638 (inactive) | 0.0728 (inactive) | -0.217 (inactive) | 0.511 (inactive) | 0.152 | -0.111 | 0.263 (inactive) | -0.0795 | -0.005 | -4.89 (inactive) | -0.405 (inactive) | 0.433 (inactive) |
